Test results taken from PubChem BioAssay AID720518 (National Center for Advancing Translational Sciences (NCATS), 2013).
Results filed as inconclusive are left out. Activity calls are given as the source filed them. Calls come from the whole dose curve.

assay: qHTS for Inhibitors of Cell Surface uPA Generation: Wild-type Protective Antigen (WT-PrAg) Counterscreen for Cherry-picked Compounds; conditions: cells, WT protective antigen toxicity counterscreen; series mostly up to 115 µM; activity (protection): at the top concentration; note: 0% is about no effect

Row | Compound | activity (protection)
1 | COc1cc(C(C)=O)ccc1OCc1cn(CC(=O)c2ccc(O)cc2)nn1 | -1.14% (inactive)
2 | CC1(C)S[C@@H]2[C@H](NC(=O)C(C(=O)O)c3ccccc3)C(=O)N2[C@H]1C(=O)O (stereo not given in full) | 1.43% (inactive)
3 | O=C(COc1cc2oc(=O)cc(-c3ccccc3)c2cc1Cl)NC(Cc1c[nH]c2ccc(O)cc12)C(=O)O (stereo not given) | 0.799% (inactive)
4 | CCn1c(CNc2ccc(F)cc2)nnc1SCC(=O)Nc1ccccc1OC | -1.71% (inactive)
5 | CCC(C)NC(=O)c1ccc2nc(-c3ccc(OC)c(OC)c3)c(-c3ccc(OC)c(OC)c3)nc2c1 (stereo not given) | -2.18% (inactive)
6 | COC(=O)COc1cc2ccccc2cc1C(=O)Nc1ccccc1 | -0.212% (inactive)
7 | Cc1ccc(S(=O)(=O)N2CCOCC2)cc1C(=O)OC1CCOC1=O (stereo not given) | -1.14% (inactive)
8 | COc1cc(/C=N/NC(=O)Cc2csc(C)n2)ccc1OCC(C)C | -0.127% (inactive)
9 | O=c1[nH]c2ccccc2cc1CN(CC1CCCO1)S(=O)(=O)c1ccccc1 (stereo not given) | -0.109% (inactive)
10 | C=CCOC(=O)C1=C[C@@H](c2coc3ccccc3c2=O)C[C@@H](OCc2ccc(CO)cc2)O1 | -1.44% (inactive)
11 | COC(=O)Cc1c(C)c2ccc(OCC(=O)N3CCCC(C)C3)c(C)c2oc1=O (stereo not given) | -1.64% (inactive)
12 | O=C(CC1(O)C(=O)Nc2ccccc21)c1cccc(Br)c1 (stereo not given) | 0.0973% (inactive)
13 | O=C(CN1C(=O)CSCC1=O)NCc1ccc(F)cc1 | 0.538% (inactive)
14 | Cn1nc(N2CCN(S(=O)(=O)c3ccccc3)CC2)c(=O)n(C)c1=O | -0.197% (inactive)
15 | CCOc1cc(C(=O)OCC(=O)c2cc(C)n(CC3CCCO3)c2C)ccc1OCC(=O)N1CCOCC1 (stereo not given) | -1.31% (inactive)
16 | CC1CCCN(S(=O)(=O)c2cccc([N+](=O)[O-])c2)C1 (stereo not given) | 0.828% (inactive)
17 | CC(=O)Nc1ccc(OS(=O)(=O)c2c(C)cc(C)cc2C)cc1 | -2.07% (inactive)
18 | CN(C)C(=O)NC(NC(=S)Nc1ccccc1)C(Cl)(Cl)Cl (stereo not given) | -1.51% (inactive)
19 | Cc1nc(SCc2nc3ccccc3[nH]2)c2oc3cc([N+](=O)[O-])ccc3c2n1 | -2.07% (inactive)
20 | CCCCNC(=O)C1CCN(S(=O)(=O)c2c(C)noc2/C=C\c2ccc(OC)cc2)CC1 | -1.14% (inactive)

Row | Compound | activity (protection)
21 | COc1cccc(C(=O)Cn2c(NCCCO)nc3ccccc32)c1 | -0.884% (inactive)
22 | COc1ccc(Cc2nnc(Nc3ccc(C)cc3)o2)cc1OC | -0.388% (inactive)
23 | CC(=O)c1ccc2c(c1)c1ccccc1n2CC(C)C | 0.604% (inactive)
24 | CCS(=O)c1scc(-c2ccc(Cl)cc2)c1C#N (stereo not given) | -2.44% (inactive)
25 | COC(=O)CNC(=O)COC(=O)/C=C/c1ccccc1[N+](=O)[O-] | -1.21% (inactive)
26 | O=S(=O)(NCC(c1cccnc1)N1CCOCC1)c1ccccc1 (stereo not given) | -1.02% (inactive)
27 | O=C(Nc1ccc(S(=O)(=O)N2CCOCC2)cc1)c1cc(-c2ccccc2O)n[nH]1 | -0.407% (inactive)
28 | COc1ccc(N(C(C)C(=O)NN=C2CCCC2)S(C)(=O)=O)cc1 (stereo not given) | 0.768% (inactive)
29 | COc1cccc(NC(=O)CSc2nc3ncc(Br)cc3[nH]2)c1 | 0.5% (inactive)
30 | CCOC(=O)c1ccc(N=Cc2c(O)n(-c3ccc(OC)cc3)c(=S)[nH]c2=O)cc1 | 0.91% (inactive)
31 | CCOC(=O)c1cc(-c2ccccc2C)n(CC2CC(c3ccc(OC)cc3)=NO2)n1 (stereo not given) | -2.18% (inactive)
32 | FC(F)(F)Oc1ccc(NC2=NCCCS2)cc1 | -0.406% (inactive)
33 | Cc1ccc(/C=C/C(=O)O)cc1S(=O)(=O)N1CCc2ccccc21 | -1.49% (inactive)
34 | COc1ccc(CCNC(=O)Cn2cccc2C(=O)c2ccccc2)c(OC)c1 | -1.11% (inactive)
35 | O=C(NNC(=O)C1CC(c2cccs2)=NO1)Nc1ccccc1 (stereo not given) | 0.0009% (inactive)
36 | O=C(CCc1ccccc1)NNC(=O)c1cccc(F)c1 | -1.65% (inactive)
37 | CCC(C)Sc1nnc(NS(=O)(=O)Cc2ccccc2)s1 (stereo not given) | -1.55% (inactive)
38 | CCc1ccc(NC(=O)Cn2cnc([N+](=O)[O-])c2)cc1 | -0.969% (inactive)
39 | COc1ccc(/C(C)=N/N2CCOCC2)c(O)c1 | 1.21% (inactive)
40 | COc1cc(F)ccc1S(=O)(=O)n1c(C)nc2ccccc21 | 3.9% (inactive)
